From PubChem BioAssay (NCI)
About 79,000 compounds went through this panel and 15% of them were active in at least one assay; those are over-represented in the sample as a whole. Rule as the data show it: active = growth inhibition above about 70%; inactive = the rest.

Tests used:
[1] = NCI Yeast Anticancer Drug Screen. Data for the rad50 strain (AID 155);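 also: 0% = growth of vehicle-only cultures of the same strain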; details: S. cerevisiae rad50 strain growth inhibition; at 50.0 µM; stronger effect = higher value
Summary of the method: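 Readout: growth inhibition relative to vehicle-treated cultures. Compound exposure was carried out in a genetically defined yeast strain deficient in DNA damage repair.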

[2] = NCI Yeast Anticancer Drug Screen. Data for the mec2-1 strain (AID 157); details: S. cerevisiae mec2-1 strain, at 50.0 µM, stronger effect = higher value
Summary of the method: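 Cells of the genetically defined mec2-1 yeast strain are incubated with test compound. Inhibition of growth is calculated against vehicle-treated controls.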

[3] = NCI Yeast Anticancer Drug Screen. Data for the sgs1 mgt1 strain (AID 161);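 also: 0% = growth of cultures given vehicle only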; details: S. cerevisiae sgs1 mgt1 strain, at 50.0 µM, stronger effect = higher value
Summary of the method: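 Genetically altered yeast, compound exposure, growth inhibition relative to vehicle.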

[4] = NCI Yeast Anticancer Drug Screen. Data for the cln2 rad14 strain (AID 165);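 also: 0% = growth equal to vehicle treated cultures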; details: S. cerevisiae cln2 rad14 strain, at 50.0 µM, stronger effect = higher value
Summary of the method: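 The screen exposed genetically defined yeast (cln2 rad14) to test compounds and scored growth inhibition relative to vehicle-treated controls.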

[5] = NCI Yeast Anticancer Drug Screen. Data for the bub3 strain (AID 167); details: S. cerevisiae bub3 mutant strain, at 50.0 µM, stronger effect = higher value
Summary of the method: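 Readout: yeast growth inhibition, expressed relative to vehicle-only wells. The test organism is a mutant strain from a panel with lesions in DNA repair or checkpoint genes.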

[6] = NCI Yeast Anticancer Drug Screen. Data for the mlh1 rad18 strain (AID 175); details: S. cerevisiae mlh1 rad18 strain growth inhibition; at 50.0 µM; stronger effect = higher value
Summary of the method: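 Compound-treated yeast growth, normalised to vehicle controls. Strain bears defined DNA repair mutations.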

Measured: growth inhibition

CC(=O)c1ccc2c(ccc3ccccc32)c1O
inactive: [1] -16.5% | [2] -11.6% | [3] -3.65% | [4] -8.8% | [5] -2.45% | [6] 0.7%

Cc1ccn2nnnc2c1
inactive: [1] -8.45% | [2] -11.2% | [3] -1.2% | [4] 1% | [5] 3.45% | [6] -17.6%

Cc1ccc2nccnc2c1
inactive: [1] -2.45% | [2] 3.9% | [3] -12.2% | [4] 5.1% | [5] 10.9% | [6] -1.85%

COc1cccc(-c2nc(SCC(N)=O)[nH]c(=O)c2C#N)c1
inactive: [1] 6.25% | [2] 1.8% | [3] 13.5% | [4] 12% | [5] 17.5% | [6] 14.2%

COc1cc(OC)c(-c2cc(C(=O)O)c3cc4ccccc4cc3n2)c(OC)c1
inactive: [1] 18.2% | [2] 23.2% | [3] 24.1% | [4] 16.7% | [5] 21.6% | [6] 32%

O=C(/C=C/c1c(-c2ccccc2)[nH]c2ccccc12)c1cccc([N+](=O)[O-])c1
inactive: [1] 43% | [2] 17.1% | [3] 42% | [4] 20.9% | [5] 19.9% | [6] 36.2%

CCCCCCCC(=O)NCCCC(C)Nc1cc(OC)cc2cccnc12 (stereo not drawn)
inactive: [1] 39.7% | [2] 47% | [3] 19.4% | [4] 14.9% | [5] 22% | [6] 28.1%

c1ccc2c(c1)CCOC2
inactive: [1] -0.4% | [2] 5.9% | [3] 3.45% | [4] 6.5% | [5] 8.55% | [6] -3.1%

CCO[C@H]1OC(=O)[C@@H]2C(c3ccc([N+](=O)[O-])cc3)=NO[C@H]12
inactive: [1] -12% | [2] -32.5% | [3] -12.9% | [4] 2.7% | [5] 4.85% | [6] -29.8%

Nc1nc2c(ncn2-c2cccc(Cl)c2)c(=O)[nH]1
inactive: [1] -0.9% | [2] 16.5% | [3] 7.55% | [4] -7.5% | [5] 31.5% | [6] 13.8%

O=[N+]([O-])c1ccccc1N=C=S
inactive: [1] 9.5% | [2] -10.3% | [3] -4.05% | [4] -36% | [5] -9.85% | [6] -17.7%

COC(=O)c1nnn(-c2ccccc2C(C)C)c1C(=O)c1ccccc1
inactive: [1] 7% | [2] -8.85% | [3] -0.9% | [4] -5.75% | [5] -21.4% | [6] 24.5%

O=C(/C=C(\Cl)c1ccc2c(c1)OCO2)OC/C=C\c1ccc2c(c1)OCO2
inactive: [1] 30.9% | [2] 9.55% | [3] 25.1% | [4] 20.3% | [5] -7.4% | [6] 19.2%

O=C1C2=C(Nc3cc(Cl)ccc3N2)OC1c1ccc(C2OC3=C(Nc4ccc(Cl)cc4N3)C2=O)cc1 (stereo not drawn)
inactive: [1] -20.1% | [2] 11.2% | [3] -7.05% | [4] -33.5% | [5] -7.3% | [6] 17.8%

COc1ccc(CNC(=O)C2C(=O)C(=O)N(Cc3ccc(OC)c(OC)c3)C2=O)cc1OC (stereo not drawn)
inactive: [1] 20.8% | [2] -5.45% | [3] -0.9% | [4] 17.1% | [5] -1.25% | [6] 14.7%

CCCCCCCCCCCCSCC(=O)O
inactive: [1] -16.8% | [2] 10.8% | [3] 14.2% | [4] -82.8% | [5] 39% | [6] -25.8%

CCOP(=O)(Cc1c(C)cc(Br)c2ccccc12)OCC
inactive: [1] -2.85% | [2] -13.8% | [3] -0.95% | [4] -32.2% | [5] 5.45% | [6] -9.35%

COc1ccc(/C=N/NC=O)cc1OC
inactive: [1] 7.35% | [2] 6.5% | [3] 1.2% | [4] 1.45% | [5] -12.5% | [6] -2.85%

CCCC1(C(OC)OC)NC(=O)N(Cc2ccccc2)C1=O (stereo not drawn)
inactive: [1] 4.45% | [2] -5.15% | [3] 5.15% | [4] -19.7% | [5] -2.1% | [6] 4.75%

CCCCc1ccc(N=Nc2ccccc2)cc1
inactive: [1] -9.35% | [2] -17.5% | [3] -15.6% | [4] -59% | [5] -6.05% | [6] -32.2%

CC(=O)S
inactive: [1] -36.5% | [2] -18.4% | [3] -11.9% | [4] -24.2% | [5] 6.35% | [6] 5.7%

CC/C(=C\c1ccc(NC(C)=O)cc1)c1ccncc1
inactive: [1] -5.6% | [2] -16.6% | [3] 7.2% | [4] -0.85% | [5] -12.8% | [6] -4.6%

O=C1COC(c2ccccc2O)=NN1CCCN1CCCC1
inactive: [1] 12.9% | [2] -23.8% | [3] 21% | [4] -3.4% | [5] 14.1% | [6] 25.3%

O=C1N(O)C2(C=CCCC2)/C(=N/O)C12CCCCC2 (stereo not drawn)
inactive: [1] -8.5% | [2] -2.3% | [3] -0.9% | [4] 11.4% | [5] 11.4% | [6] 12.1%

CNS(=O)(=O)c1ccccc1C(=N)c1ccccc1
inactive: [1] -0.3% | [2] -8.25% | [3] -27.6% | [4] -4.95% | [5] -45.9% | [6] -31.4%

Cc1nc(C)c(C(=O)NN)cc1C(=O)NN
inactive: [1] 9.05% | [2] -3.7% | [3] -4.6% | [4] 7.45% | [5] -0.7% | [6] -14.7%

O=C(/C=C(\O)C(=O)O)/C=C(\O)c1ccc(Cl)cc1
inactive: [1] -15.7% | [2] 0.7% | [3] -27.4% | [4] -10.4% | [5] -23.8% | [6] -31.5%

CCCCCCCC/C=C\CCCCCCCC(=O)OCC1CCCO1 (stereo not drawn)
inactive: [1] -6.8% | [2] 4.7% | [3] -26.6% | [4] 69.2% | [5] 33.6% | [6] 4.45%

CCCCCCCCCc1cc(-c2ccc(C=O)s2)sc1-c1ccc(C=O)s1
inactive: [1] 8.8% | [2] -4.5% | [3] -8.8% | [4] -3.6% | [5] -12.9% | [6] 0.4%

Cc1cccc(NC(=S)NCCc2ccccn2)c1
inactive: [1] -6.85% | [2] -7.35% | [3] 17.9% | [4] -10.8% | [5] 12.7% | [6] 5.5%

COc1cc2c(cc1OC)[C@H]1Cc3cc(OC)c(OC)cc3[C@@H](C2)N1C(C)=O
inactive: [1] -2.1% | [2] -11.2% | [3] -16.6% | [4] 22.6% | [5] 20.9% | [6] -3.6%

C=C1C(=O)OC2CC(C)C3CC(O)OC(OCC)C3(C)CC12 (stereo not drawn)
inactive: [1] 24.1% | [2] 20.3% | [3] 12.4% | [4] 22.8% | [5] 32.2% | [6] -16.8%

Cc1ccc(S(=O)(=O)NC(CC(C)C)C(=O)O)cc1 (stereo not drawn)
inactive: [1] 6.65% | [2] -10.6% | [3] -4.55% | [4] -34.2% | [5] 1.3% | [6] 0.45%

Cn1c(C2CCc3cc(O)ccc3C2)cccc1=O (stereo not drawn)
inactive: [1] -26.8% | [2] 13.1% | [3] -4.25% | [4] -19.6% | [5] 14.7% | [6] -4.35%

Clc1ccc2c(c1)Cc1ccccc1-2
inactive: [1] 38.6% | [2] -6.95% | [3] 34.1% | [4] 7.5% | [5] 51.6% | [6] 22.2%

CC(C)CCC(=O)OCC(=O)c1ccc(-c2ccccc2)cc1
inactive: [1] 8.55% | [2] -13.1% | [3] 7.25% | [4] -1.45% | [5] 23.9% | [6] 9.1%

CN(C)C(=S)/N=c1\ssc(=S)n1C1CCCCC1
inactive: [1] -22.1% | [2] 2.55% | [3] 6.45% | [4] -49.6% | [5] 25.7% | [6] -11.5%

CCCOc1ccc(C2=C(c3ccccc3)C(=O)C(c3ccccc3)=C2c2ccccc2)cc1
inactive: [1] 34.2% | [2] 15.6% | [3] 20.6% | [4] 20.2% | [5] 2.25% | [6] 20.6%
